# Screening results (PubChem)
# An excerpt weighted towards active compounds, which were near 6.5% of everything screened.
# MARV entry inh = blocks Marburg virus binding to or entry into cells; Potency, µM (titrated, usually from 37.8 µM), usual class: inhibitors; Marburg virus pseudotyped entry inhibition, cell reporter; actives 1.8% (n = 300,000); AID 540276; calls by dose curve; tested in HEK293 cells
# HCMV antiviral = human cytomegalovirus inhibition; AID 1259415; activity change, negative = inhibition, % at 57.5 µM; actives 4.5% (n = 410,000); HFF cells, HCMV-luciferase reporter, 72 h; active compounds read low; in the data active means activity change below about -60%; inconclusive means no clear call, values can overlap the other calls; inactive means above about -39%
#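 Two-dose cell screen: HFF monolayers treated with compounds and infected with luciferase-expressing HCMV at 1 PFU/cell, 72 h at 37C, then lysed for luciferase measurement.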
# FMDV inh = blocks foot and mouth disease virus; actives 1.2% (n = 410,000); FMDV antiviral cell-based qHTS; Potency, µM (top dose mostly 57.9 µM), hits mostly inhibitors; AID 1159524; calls by dose curve; tested in HEK293T cells; further: read-out not given here; nearly all actives have a fitted effect of over 45% in size
# Lassa entry inh = blocks Lassa virus binding to or entry into cells | Potency, µM (titrated, usually from 37.9 µM), hits mostly inhibitors | actives 1.2% (n = 300,000) | Lassa virus pseudotype entry inhibition, cell reporter | AID 540256; calls by dose curve; tested in HEK293 cells; further: nearly all actives have a fitted effect of over 50% in size
# Vaccinia mCherry = inhibitors of vaccinia virus infection (mCherry reporter signal). Vaccinia virus mCherry reporter infection, fluorescence. Potency, µM (doses to about 36.5 µM), usual class: inhibitors. actives 0.63% (n = 310,000). AID 720579; calls by dose curve; tested in A549 cells; further: nearly all actives have a fitted effect of over 35% in size
# Vaccinia Venus = vaccinia inhibition (Venus reporter); Vaccinia virus Venus reporter expression, fluorescence; AID 720580; Potency, µM (titrated, usually from 36.5 µM), most hits filed as inhibitors; actives 0.46% (n = 330,000); calls by dose curve; tested in A549 cells; further: nearly all actives have a fitted effect of over 30% in size
# Hits are given with their value; – = inactive; ? = inconclusive; · = not tested or not shown; + = active, no number; ! = not confirmed by another sample.
SMILES,MARV entry inh,HCMV antiviral,FMDV inh,Lassa entry inh,Vaccinia mCherry,Vaccinia Venus
CC(C)[C@@H](OCc1ccccc1)[C@H](C)/C=N/OC[C@@H](C)[C@H](OCc1ccccc1)C(C)C,–,·,·,·,·,·
COc1ccccc1/C=C/C(=O)Nc1cccnc1Cl,·,–,–,·,·,·
Cc1ccc(-c2nc(NCCN(C)C)c3ccccc3n2)cc1,?,–,–,?,?,?
COc1ccc(CN(C)C(=O)c2cccc(C(=O)N(C)Cc3ccc(OC)cc3)c2)cc1,–,-71.3,–,·,·,·
COc1ccc(N(C(=O)c2snc(C(N)=O)c2N)C(C(=O)NC2CCCC2)c2ccco2)cc1 (centres undefined),?,–,–,–,–,–
CCCCCc1ccc(OCCCC[n+]2cccc(C)c2)c(CCCCC)c1,?,-101.5,?,?,?,?
CCOC(=O)c1cccc(NS(=O)(=O)c2ccc(-c3cnc(C4CC4)o3)cc2)c1,·,–,–,–,–,–
COc1ccc(-c2cnc(SCC(=O)Nc3nc(C(C)(C)C)cs3)n2Cc2ccco2)cc1,?,–,?,12.6µM,·,–
CCOC(=O)c1cnc2ccc(Cl)cc2c1Nc1ccc(OCC)cc1,?,–,–,–,–,–
COCCN(C)c1ccc2c(-c3ccccc3OC)noc2n1,·,–,·,·,·,·
C#CC1(N2CCCCC2)CCCCC1,·,-62.2,–,·,–,–
CCOC(=O)c1c(NC(=O)CSc2nc3cc(Cl)ccc3c(=O)n2Cc2ccco2)sc(C(=O)N(C)C)c1C,?,-68,–,?,–,–
CCCc1nnc(NC(=O)C2CCN(C(=O)C3CC(=O)N(c4ccc(C)cc4)C3)CC2)s1 (centres undefined),?,–,–,–,–,–
COC(=O)N[C@@H](c1cccc(C)c1)[C@@H](C)[N+](=O)[O-],–,·,·,·,·,·
COc1ccc(Cc2nnc(NC(=O)C3CC(=O)N(CCc4ccc(F)cc4)C3)s2)cc1OC (centres undefined),?,–,–,?,–,–
CCOc1cc(/C=N/Nc2cccc(C(=O)O)c2)ccc1OC(=O)c1ccccc1,?,–,4µM,?,–,–
CN(C)CC1CCCCC1OC(=O)c1ccc(Cl)cc1Cl (centres undefined),·,-61.0,–,·,·,·
CCOC(=O)N1CCN(c2nc3ccc(C)cc3n3cnnc23)CC1,·,–,–,·,·,·
COc1ccc(NC(=O)N2c3ccc(OC)cc3[C@@H](NC(C)=O)[C@H](C)[C@H]2c2ccccc2)cc1,·,–,·,·,·,·
COc1cc2nc(N3CCN(C)CC3)nc(NC3CC3)c2cc1OC,·,·,·,·,–,–
N#CC(C#N)=C1C=CC=CN1/C(=C\c1ccco1)C(=O)c1ccccc1,25.1µM,-99.6,?,?,?,?
CC[C@H](C)C(C(=O)N1CCN(C(=O)OC(C)(C)C)CC1)n1cc(C(CC(C)C)NC(=O)OC(C)(C)C)nn1 (some centres undefined),·,–,–,·,–,–
NC(=O)CNCCC(c1ccccc1)c1ccccc1,11µM!,–,–,–,–,–
COc1ccc(OC)c2sc(N(CCCN(C)C)C(=O)CCS(=O)(=O)c3ccccc3)nc12,?,–,35.5µM,–,?,?
COc1ccc(-c2[nH]c(-c3cccc(OC)c3)nc2SCC(=O)Nc2ccc3c(c2)OCO3)cc1,–,?,–,7.9µM,–,–
SMILES,MARV entry inh,HCMV antiviral,FMDV inh,Lassa entry inh,Vaccinia mCherry,Vaccinia Venus
Cc1csc(CN(C)C(=O)CC2C(=O)NCCN2Cc2ccc(F)cc2Cl)n1 (centres undefined),·,–,–,·,·,·
O=C(CCC(=O)OCC(=O)c1ccc(Cl)cc1)NC1CCCCC1,–,-105.0,–,–,·,·
CCc1nc(N)nc(N)c1-c1ccc(NCCN)c([N+](=O)[O-])c1,·,-78.4,–,·,?,4.47µM
CCC(=O)c1ccc(OCc2ccccc2)c(OC)c1,?,–,–,?,–,–
CC(=O)OC1CC(OC2C(O)CC(OC3C(O)CC(OC4CCC5(C)C(CCC6C5CC(O)C5(C)C(C7=CC(=O)OC7)CCC65O)C4)OC3C)OC2C)OC(C)C1OC1OC(CO)C(O)C(O)C1O (centres undefined),·,-100.1,?,·,2.51µM,0.891µM
CCc1ccc(NC(=O)C2CCN(S(=O)(=O)c3ccc4[nH]c5c(c4c3)CCCCC5)CC2)cc1,·,+,–,–,–,–
O=C(O)c1ccc(Nc2nc3ccccc3c3nncn23)cc1,–,–,–,–,–,–
CC1(C)Cc2nc3oc4c(N(CCO)Cc5ccccc5)ncnc4c3cc2CO1,–,?,31.6µM,?,·,·
COc1ccc(CN(C(=O)c2ccco2)c2ccccc2)cc1,–,–,–,–,·,–
CCOC(=O)[C@]12Cc3cc(Cl)ccc3[C@H]1N(Cc1ccccc1)C(=O)c1ccccc12,·,–,?,·,?,–
Cc1c(Cl)cccc1NC(=O)CCn1nc(C)c2c(C)n(-c3ccccc3)nc2c1=O,·,–,–,–,–,–
CC(C)(C)c1ccc(C(=O)NNc2ncnc3c2cnn3-c2ccccc2)cc1,·,-73,–,?,–,–
Cc1nn(CCC(=O)NCc2ccc(N(C)C)cc2)c(=O)c2nn(-c3ccccc3)c(C)c12,·,-62.7!,–,–,–,–
CCOc1ccccc1CN1CCCC(c2nc(C)ncc2-c2ccc(F)cc2)C1 (centres undefined),·,·,–,·,–,–
O=C(NCC1CCCO1)c1ccc(COc2ccc(F)cc2)o1 (centres undefined),–,–,·,?,–,–
COc1ccc(N=Nc2ccc(CO)cc2)cc1,?,–,–,1µM,–,–
COc1ccc(CNC(=O)Cn2c(SCC(=O)Nc3ccc(C)c(C)c3)nc3ccccc32)cc1,·,-67,–,?,?,?
c1ccc(N(c2ccccc2)c2nc(N3CCOCC3)nc(N3CCOCC3)n2)cc1,–,·,·,·,·,·
C/C(=C\c1ccc(N(C)C)cc1)[N+](=O)[O-],5.17µM,-101.6,14.1µM,?,·,·
CCn1cc([N+](=O)[O-])c(C(=O)Nc2ccc(Cn3nc(C)cc3C)cc2)n1,?,–,–,?,·,·
COc1cccc([C@@H]2Oc3ccc(Br)cc3C(=O)[C@H]2OC(=O)N[C@H]2CCCc3ccccc32)c1,–,·,·,·,·,·
CCO/C(=C/c1sc2ccc(OC)cc2[n+]1CCCS(=O)(=O)[O-])CC,–,–,–,–,·,·
CC(C)C(=O)NC(c1cccc([N+](=O)[O-])c1)c1ccc2cccnc2c1O (centres undefined),?,-105,–,7.1µM,?,4.5µM
COc1ccc(OCC(=O)Nc2ccc3c(c2)nc(CCN2CCCCC2)n3C)cc1,·,?,–,·,·,·
COc1cc(CC(=O)Nc2cccc(C(F)(F)F)c2)cc(OC)c1OC,?,-71.2,?,–,–,–
CNc1ccccc(C(=O)/C=C/c2ccccc2OC)c1=O,11µM,–,?,?,–,?
